# Screens deposited in PubChem BioAssay by The Scripps Research Institute Molecular Screening Center.
# Rows were chosen to be rich in hits. Some 5.7% of all compounds tested hit in one or more screens of this group.
# hcDAF-12 act = activators of H. contortus DAF-12 nuclear receptor; activation, % at 6.8 µM; HEK293 hcDAF-12 lit1-tk-luc reporter, luminescence; 0% DMSO, 100% Δ7-dafachronic acid; actives 1.4% (n = 370,000);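 active = activation above the mean of all tested compounds plus 3 SD, cut at about 5.5% in these data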;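 also: 100% = response to 3 µM Δ7-dafachronic acid high control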
# ssDAF12 agonist = activators of S. stercoralis DAF-12 nuclear receptor. actives 1% (n = 370,000). activation, % at 6.8 µM. HEK293 ssDAF-12/GRIP1 lit1-tk-luc reporter, luminescence; % of 3 µM dafachronic acid response. AID 652126;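 active = activation above the mean over all tested compounds plus 3 SD, cut at about 0.9% in these data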;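 also: 0% = DMSO-only wells and 100% = 3 µM delta7-dafachronic acid wells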
# DAX1 inh-1 = DAX1 (NR0B1) inhibition, primary screen; AID 652010; actives 1.1% (n = 370,000); inhibition, % at 6.8 µM; HEK293T StAR-luciferase reporter, SF-1/DAX-1 repression relief;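 active = inhibition above the mean over all tested compounds plus 3 SD, cut at about 3.6% in these data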;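 also: 0% = DAX-1 cells with DMSO and 100% = cells lacking DAX-1 with DMSO; higher inhibition means more luminescence from relief of DAX-1 repression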
# AHR activator = activators of human aryl hydrocarbon receptor; P35869; activation, % at 5 µM; actives 2.5% (n = 320,000); AHR-responsive luciferase reporter cells, luminescence; in the data active = activation above about 47%;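 also: 0% = vehicle wells and 100% = reference agonist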
# hgDAF-12 ag = hgDAF-12 agonism, primary luciferase screen; HEK293 GAL4-hgDAF12 UAS-luciferase reporter, agonist luminescence; normalized to butyrate control; activation, % at 6.8 µM; actives 1.8% (n = 370,000); AID 687014;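 active = activation above a cutoff set at the mean of all screened compounds plus 3 SD, cut at about 10% in these data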;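 also: 0% = DMSO wells and 100% = sodium butyrate wells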
# DAX1 inh-2 = inhibits human nuclear receptor DAX1; HEK293 Gal4-DAX1 luciferase reporter, luminescence; inhibition, % at 6.75 µM; actives 0.99% (n = 340,000); AID 504766;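 active = inhibition above the mean over all tested compounds plus 3 SD, cut at about 4.2% in these data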;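 also: 0% = DAX1-transfected cells with DMSO and 100% = empty-vector control cells with DMSO; inhibition shows as a rise in luminescence from relieved DAX1 repression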
# Target sequence (P51843 207-470 limits assumed): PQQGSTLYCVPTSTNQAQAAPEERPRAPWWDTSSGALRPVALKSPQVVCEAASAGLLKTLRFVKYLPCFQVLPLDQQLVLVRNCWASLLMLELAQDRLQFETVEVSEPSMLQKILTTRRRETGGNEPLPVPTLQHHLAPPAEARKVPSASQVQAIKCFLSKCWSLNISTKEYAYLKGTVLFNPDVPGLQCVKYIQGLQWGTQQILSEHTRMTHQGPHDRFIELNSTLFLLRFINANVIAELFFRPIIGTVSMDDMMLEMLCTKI
# AHR act confirm = human AHR activation, confirmation | shares compounds with AHR activator | human cells, AHR-responsive luciferase reporter, luminescence | activation, % at 9 µM | actives 87% (n = 2,300) | AID 2845; in the data active = activation above about 49%;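 also: HepG2 hepatoma cells carrying a DRE-driven firefly luciferase reporter; 0% = vehicle wells and 100% = reference agonist wells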
# PXR counter = activates human PXR in AHR activator counter-screen; shares compounds with AHR activator; cell-based PXR reporter, luciferase luminescence; activation, % at 11.6 µM; actives 88% (n = 2,300); AID 434939; in the data active = activation above about 11%;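 also: human hepatoma DPX-2 cells expressing full-length human PXR; 0% = DMSO and 100% = reference agonist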
# Target sequence (O75469 whole entry, looked up): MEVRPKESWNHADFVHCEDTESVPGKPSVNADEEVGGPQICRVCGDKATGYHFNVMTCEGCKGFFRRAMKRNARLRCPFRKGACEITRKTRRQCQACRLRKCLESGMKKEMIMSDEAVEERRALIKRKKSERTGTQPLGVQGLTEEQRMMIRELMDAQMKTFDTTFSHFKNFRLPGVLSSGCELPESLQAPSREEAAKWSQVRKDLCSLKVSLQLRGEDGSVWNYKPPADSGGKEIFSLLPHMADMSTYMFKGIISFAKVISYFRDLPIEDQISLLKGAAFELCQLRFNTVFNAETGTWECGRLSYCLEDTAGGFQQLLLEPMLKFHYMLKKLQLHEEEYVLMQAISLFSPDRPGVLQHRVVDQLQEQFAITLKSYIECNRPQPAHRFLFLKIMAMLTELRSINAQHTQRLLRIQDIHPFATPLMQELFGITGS
# * marks the source's active call; other numbers are inactive results; . = no result shown.
SMILES,hcDAF-12 act,ssDAF12 agonist,DAX1 inh-1,AHR activator,hgDAF-12 ag,DAX1 inh-2,AHR act confirm,PXR counter
CCCc1nc2c(C)cc(Br)cn2c1Cc1ccsc1,1.3,-0.4,-1.1,.,6.9,.,.,.
O=C(Nc1ccc(S(=O)(=O)Nc2nccs2)cc1)c1ccncc1,-2.2,-1.2,0.6,.,2.9,.,.,.
CCCCCCC(=O)Nc1c(O)c2ccccc2[nH]c1=O,-1.2,-1.0,0.6,4.0,1.6,1.0,.,.
O=C1C=C(c2ccc(Br)c3ccccc23)C[C@@H](c2ccc3c(c2)OCO3)C1,-0.2,-1.6,0.5,88.9*,-1.2,-0.2,95.4*,32.4*
O=C(NC(=S)Nc1ccccc1N1CCOCC1)c1ccccc1F,-0.3,-1.4,-2.8,95.3*,1.0,0.1,73.0*,31.3*
CCOc1ccccc1C(=O)Nc1nnc(CC)s1,2.2,-0.6,-0.2,96.3*,6.1,0.9,69.8*,22.2*
Cc1ccnc(NC(=O)c2cc3ccccc3o2)c1,3.7,-0.7,2.5,8.0,0.5,-3.3,.,.
CC(=O)c1c(C)[nH]c(C(=O)Nc2ccc(Cl)c(S(=O)(=O)N(C)C)c2)c1C,2.0,-0.6,1.7,80.6*,5.8,10.0*,83.3*,53.2*
O=C1c2cc(F)ccc2-n2c1nc1ccccc1c2=O,-0.5,-0.6,-0.6,100.2*,-6.1,-0.9,-16.3,-16.8
CC(=O)Oc1cc(C(=O)OCC(=O)N2CCc3ccccc3C2)cc(OC(C)=O)c1OC(C)=O,-2.0,-0.4,0.3,-0.6,-5.8,-0.4,.,.
O=C(N/N=C\c1ccc(Cl)cc1)c1sccc1-n1cccc1,0.5,0.1,0.0,96.5*,4.2,0.6,123.5*,23.6*
[O-][n+]1ccccc1C(O)CSc1ccccc1 (stereo unspecified),-0.3,0.7,1.5,.,7.1,.,.,.
CCOc1ccccc1C(=O)NCC(=O)N(C)Cc1cccnc1,1.5,-0.9,0.0,8.7,0.9,-1.1,.,.
NC1=NC(=Nc2cccc(S(N)(=O)=O)c2)c2ccccc21,-0.6,-1.5,0.1,1.9,2.4,0.1,.,.
CC(Cc1ccccc1)Nc1ncnc2c1ncn2C1OC(CO)C(O)C1O (stereo unspecified),-3.4,-1.3,1.4,-2.6,-3.9,-0.3,.,.
COc1ccccc1NC(=O)c1ccc(C(=O)Nc2ccccc2OC)nc1,-0.3,-0.9,0.1,83.9*,0.3,1.1,102.9*,.
O=C(Cn1c(NCCCO)nc2ccccc21)c1ccc(Cl)cc1Cl,3.7,-0.5,0.1,120.3*,-0.8,1.2,121.9*,20.2*
N#CCOC(=O)[C@H](Cc1ccccc1)N1C(=O)c2ccccc2C1=O,-1.1,-1.2,0.2,4.4,-0.6,0.8,.,.
O=C(Nc1ccc2c(c1)OCO2)c1ccc(Cl)nc1,4.4,0.3,0.7,88.5*,5.4,2.2,149.2*,23.5*
CCc1ccc(S(=O)(=O)/N=C2\C=CC(=O)c3ccccc32)cc1,.,.,.,111.5*,.,.,92.8*,163.7*
O=C(Nc1ccc(Cl)cc1)c1ccc(S(=O)(=O)N2CCOCC2)cc1,-0.6,-1.3,-0.2,80.3*,-1.6,-1.6,86.4*,17.4*
Cc1ccc(CNCCCSc2ncccn2)cc1,-2.0,-0.8,0.3,2.6,0.0,0.5,.,.
COc1cc2ccccc2cc1C(=O)NC(=S)Nc1cccc(C(=O)O)c1C,0.6,-0.3,0.2,2.6,-3.1,2.0,.,.
COc1ccccc1CN1CCc2c([nH]c3ccccc23)C1,3.3,-0.8,-0.1,98.7*,-0.8,1.5,89.7*,27.1*
C=C1CC2(CC(c3ccccc3)OC(c3ccccc3)C2)OC1=O (stereo unspecified),-3.7,-1.8,-3.9,.,-16.3,-4.6,.,.
SMILES,hcDAF-12 act,ssDAF12 agonist,DAX1 inh-1,AHR activator,hgDAF-12 ag,DAX1 inh-2,AHR act confirm,PXR counter
CN(C)C(CNC(=O)CCc1nc2sc3c(c2c(=O)[nH]1)CCCC3)c1ccccc1 (stereo unspecified),-1.6,-1.3,-0.8,-0.8,1.1,-0.3,.,.
CCCCNC(=O)c1cc(-c2ccc3c(c2)OCO3)on1,2.8,0.0,0.8,6.3,2.4,2.8,.,.
CCn1cc(CCC(=O)Nc2ccc(Oc3cccnc3)cc2)c2ccccc21,-1.8,-1.2,-0.9,.,0.4,.,.,.
O=C(NNC(=O)c1ccccc1-n1cccc1)c1ccc(F)cc1,1.4,-1.3,0.2,90.2*,-1.6,-3.0,101.1*,42.7*
O=C(/C=C\c1cccs1)c1c(O)ccc2ccc(=O)oc12,3.9,0.2,-0.8,84.8*,4.6,-0.4,97.0*,.
COc1ccc(/C=C2\SC(=N)N(c3nccs3)C2=O)cc1OC,-1.7,-0.6,-1.6,85.4*,-4.6,-1.7,53.2*,16.8*
COc1cccc(C(C(=O)NC2CCCC2)N2CCN(c3cc(C)ccc3C)CC2)c1OC (stereo unspecified),0.2,-1.0,1.3,.,-1.8,.,.,.
Cc1cc(C(=O)NNCc2ccccc2)no1,-1.9,-1.4,0.0,-2.8,2.5,-0.8,.,.
O=C(C[C@H]1CC[C@@H]2[C@H](COC[C@H](O)CN2Cc2cccc(C(F)(F)F)c2)O1)NCCc1ccccc1,2.3,-0.8,-0.4,.,-0.3,.,.,.
O=C(NC1CCCC1)c1cc2c(ccc3ccccc32)o1,4.7,0.3,3.2,112.1*,11.2*,1.0,66.1*,.
CCOC(=O)Nc1nnc(-c2ccccc2OC)s1,5.8*,-0.5,-0.2,98.2*,4.2,0.0,125.3*,29.2*
O=C(Nc1ccc(F)c(Cl)c1)c1cc(C2CCCCN2C(=O)C2CC2)on1 (stereo unspecified),-0.1,-1.4,-0.2,.,-0.2,.,.,.
CC1CCN(C(=O)CSCC(=O)Nc2nc(-c3cccs3)cs2)CC1,4.3,-1.0,2.0,16.6,5.0,0.2,.,.
O=C(NNC(=O)c1sccc1-n1cccc1)c1ccccc1,0.6,-0.6,-0.3,137.1*,0.4,-0.5,128.5*,47.9*
O=C(Nc1ccc(S(=O)(=O)N2CCCCC2)cc1)c1ccc(Cl)nc1,-2.8,-2.0,-3.8,38.9,-5.6,-2.6,.,.
COc1ccc(-c2nc3cnccn3c2Nc2ccc3c(c2)OCO3)cc1,0.1,-1.5,-2.1,105.1*,1.8,-1.4,85.5*,144.3*
C=CCCC(=O)Nc1nc(C)c(-c2csc(Nc3ccccc3OC)n2)s1,-0.3,-1.7,-2.0,101.0*,4.1,-0.1,64.8*,30.6*
COc1c(F)cccc1C1=CC(=O)C[C@H](c2ccc3c(c2)OCO3)C1,-1.0,-1.4,0.5,101.2*,-1.6,1.7,75.5*,65.9*
